Screening data (PubChem BioAssay)
G9a inh – qHTS Assay for Inhibitors of Histone Lysine Methyltransferase G9a; Histone-lysine N-methyltransferase EHMT2 (Homo sapiens), Q96KQ7; G9a H3K9 monomethylation, AlphaScreen, 2 h; Potency, µM (series often up to 102 µM), most hits filed as inhibitors; 8.8% of 350,000 active; note: nearly all actives have a fitted effect of over 75% in size
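Using a bead-based AlphaScreen, monomethylated H3K9 product from 2 h room-temperature reactions (G9a 20 nM, peptide 500 nM, SAM 20 uM) was detected with 0.5 ug/mL rabbit anti-H3K9me1 antibody.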
JMJD2A Tudor – qHTS Assay for Inhibitors of JMJD2A-Tudor Domain; 4.4% of 390,000 active; AID 504339, 2011; Potency, µM (titrated, usually from 114 µM), most hits filed as inhibitors; AlphaScreen JMJD2A-Tudor / H3K4me3 peptide binding; note: nearly all actives have a fitted effect of over 50% in size
L3MBTL1 block – qHTS Assay for the Inhibitors of L3MBTL1 | AlphaScreen L3MBTL1–H3K9me1 peptide binding | Potency, µM (titrated, usually from 57.1 µM), usual class: inhibitors | 0.66% of 230,000 active | Lethal(3)malignant brain tumor-like protein 1 (Homo sapiens), Q9Y468; note: nearly all actives have a fitted effect of over 60% in size
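AlphaScreen proximity signal between nickel-chelate acceptor and streptavidin donor beads (final 10 ug/mL) reports binding of 50 nM L3MBTL1 to 75 nM biotin-H3 K9me1 peptide; complex incubated with compounds 30 min at room temperature; cefsulodin titration as control.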
BAZ2B inh – qHTS Assay for Inhibitors of BAZ2B. Bromodomain adjacent to zinc finger domain protein 2B (Homo sapiens), Q9UIF8. AlphaScreen BAZ2B-H3K14Ac peptide displacement. Potency, µM (highest dose often 114 µM), actives largely listed as inhibitors. 4.4% of 360,000 active; note: nearly all actives have a fitted effect of over 60% in size
Target sequence (Q9UIF8 whole entry, looked up, the tested form may be a part): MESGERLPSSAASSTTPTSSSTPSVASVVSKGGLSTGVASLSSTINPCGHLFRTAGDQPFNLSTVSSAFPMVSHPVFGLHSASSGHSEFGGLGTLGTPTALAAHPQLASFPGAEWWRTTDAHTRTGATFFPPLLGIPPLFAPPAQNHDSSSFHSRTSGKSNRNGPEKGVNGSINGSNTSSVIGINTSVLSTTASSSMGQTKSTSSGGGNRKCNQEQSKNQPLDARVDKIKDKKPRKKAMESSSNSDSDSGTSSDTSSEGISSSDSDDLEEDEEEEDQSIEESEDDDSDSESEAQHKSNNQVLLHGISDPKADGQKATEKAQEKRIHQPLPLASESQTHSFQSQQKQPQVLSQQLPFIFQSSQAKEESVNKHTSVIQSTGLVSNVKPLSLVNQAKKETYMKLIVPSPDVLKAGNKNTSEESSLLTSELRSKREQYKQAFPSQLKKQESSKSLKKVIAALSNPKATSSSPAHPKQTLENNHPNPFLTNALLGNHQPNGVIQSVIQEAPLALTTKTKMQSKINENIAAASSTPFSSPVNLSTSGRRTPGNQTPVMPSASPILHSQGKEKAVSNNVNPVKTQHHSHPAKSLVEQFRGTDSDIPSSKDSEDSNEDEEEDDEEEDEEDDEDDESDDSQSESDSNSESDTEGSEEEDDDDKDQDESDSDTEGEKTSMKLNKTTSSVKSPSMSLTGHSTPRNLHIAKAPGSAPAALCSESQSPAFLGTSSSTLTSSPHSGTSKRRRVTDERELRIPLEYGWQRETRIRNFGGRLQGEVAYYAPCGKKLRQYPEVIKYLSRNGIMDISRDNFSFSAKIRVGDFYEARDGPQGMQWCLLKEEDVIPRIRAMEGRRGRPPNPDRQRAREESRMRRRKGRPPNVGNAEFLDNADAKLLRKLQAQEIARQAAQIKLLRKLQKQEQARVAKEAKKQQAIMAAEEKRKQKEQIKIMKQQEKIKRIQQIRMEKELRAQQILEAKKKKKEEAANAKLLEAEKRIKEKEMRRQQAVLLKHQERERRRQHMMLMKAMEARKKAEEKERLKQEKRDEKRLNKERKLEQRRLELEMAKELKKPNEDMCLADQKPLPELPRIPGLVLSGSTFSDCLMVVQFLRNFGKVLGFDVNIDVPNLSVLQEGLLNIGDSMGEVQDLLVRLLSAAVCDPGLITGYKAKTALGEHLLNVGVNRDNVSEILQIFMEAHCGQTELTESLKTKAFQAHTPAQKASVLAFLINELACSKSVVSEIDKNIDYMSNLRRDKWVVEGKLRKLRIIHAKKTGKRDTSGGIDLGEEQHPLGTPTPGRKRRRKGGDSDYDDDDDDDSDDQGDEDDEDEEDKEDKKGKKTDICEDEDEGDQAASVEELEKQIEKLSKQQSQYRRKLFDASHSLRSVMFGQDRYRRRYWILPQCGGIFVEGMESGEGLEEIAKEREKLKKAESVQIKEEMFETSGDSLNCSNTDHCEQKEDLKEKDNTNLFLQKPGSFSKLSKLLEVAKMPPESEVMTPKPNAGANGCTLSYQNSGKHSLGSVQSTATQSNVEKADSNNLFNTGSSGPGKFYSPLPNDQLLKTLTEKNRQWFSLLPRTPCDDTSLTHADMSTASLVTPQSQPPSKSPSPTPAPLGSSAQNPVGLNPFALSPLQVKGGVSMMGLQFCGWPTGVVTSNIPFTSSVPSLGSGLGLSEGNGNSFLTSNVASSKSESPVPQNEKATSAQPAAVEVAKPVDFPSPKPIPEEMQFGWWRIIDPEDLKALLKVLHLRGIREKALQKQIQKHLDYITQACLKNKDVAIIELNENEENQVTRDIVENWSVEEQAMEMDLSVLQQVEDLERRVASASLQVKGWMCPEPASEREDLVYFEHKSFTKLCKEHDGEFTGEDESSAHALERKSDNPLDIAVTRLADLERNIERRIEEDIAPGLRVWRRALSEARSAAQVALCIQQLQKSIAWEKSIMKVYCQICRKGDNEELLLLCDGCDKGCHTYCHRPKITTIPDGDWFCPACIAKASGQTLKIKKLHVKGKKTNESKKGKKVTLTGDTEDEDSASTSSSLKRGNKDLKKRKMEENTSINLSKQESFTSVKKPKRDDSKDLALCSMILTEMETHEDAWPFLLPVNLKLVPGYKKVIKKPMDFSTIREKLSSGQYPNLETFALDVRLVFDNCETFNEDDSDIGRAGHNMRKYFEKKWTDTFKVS
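Multi-concentration screen (max 110 uM) measuring displacement of acetylated histone H3 peptide from BAZ2B by AlphaScreen, using 50 nM protein, 50 nM peptide and 10 ug/mL streptavidin donor plus Ni-chelate acceptor beads.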
HP1b binding inh – HTS for Inhibitors of HP1-beta Chromodomain Interactions with Methylated Histone Tails. Chromobox protein homolog 1 (Homo sapiens), P83916. AlphaScreen HP1-beta / biotin-H3K9me3 peptide binding. Potency, µM (highest dose often 114 µM), actives largely listed as inhibitors. 0.56% of 390,000 active. AID 540317, 2011; note: nearly all actives have a fitted effect of over 70% in size
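HP1-beta protein (50 nM final) preincubated 30 min at room temperature with biotinylated H3(1-18)K9me3 peptide (50 nM) in PBS pH 7.4, 0.01% Tween-20, then compound added for 30 min. AlphaScreen streptavidin donor/nickel chelate acceptor beads (10 ug/mL final), 30 min dark, luminescence read.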
Each line names hits and unclear results; the compound was inactive in the other large screens. Most compounds without a hit are left out; they make up all but 11% or so of the library. Calls come from the whole dose curve; as a rule, active = well fitted inhibition curve with a large enough effect; inconclusive = small, poorly fitted or top-dose-only effect; inactive = no such curve, though single readings can be large or run the other way.

CN(C(=O)COc1ccccc1)c1nnc(-c2cccnc2)s1	none (no result: L3MBTL1 block)
CCCCOc1ccc(Cn2c(=O)oc3ccc(C)cc32)cc1	none (no result: L3MBTL1 block)
Cc1nc(COC(=O)c2cc(O)c3ccccc3c2O)cs1	G9a inh 3.2µM, HP1b binding inh inconclusive (no result: BAZ2B inh)
CCOC(=O)c1c(C)[nH]c(CCC(=O)Nc2ccccc2C(=O)OC)c1C	none (no result: L3MBTL1 block)
Cc1nc(S(=O)(=O)N2CCN(c3cccc(Cl)c3)CC2)cn1C	none (no result: L3MBTL1 block)
CCOC(=O)C1CCN(CC(=O)N2C(C)CCCC2C)CC1 (centres undefined)	G9a inh 8.91µM, JMJD2A Tudor 5.01µM, BAZ2B inh 50.1µM, HP1b binding inh 44.7µM
CCc1ccc(NC(=O)Cn2c(=O)n(CCC(=O)NCCc3ccc(Cl)cc3)c(=O)c3ccccc32)cc1	none (no result: L3MBTL1 block)
Cc1ccc(NC(=O)CSc2nnc(-c3nnn(-c4ccc(F)cc4)c3C)o2)cc1Br	none (no result: L3MBTL1 block)
COC(=O)c1ccccc1NC(=O)CSc1c2c(nc3ccc(Cl)cc13)CCCC2	none (no result: L3MBTL1 block, BAZ2B inh)
O=C(CSC(=S)N1CCOCC1)Nc1nc(=O)c2ccccc2s1	G9a inh 4µM (no result: JMJD2A Tudor, HP1b binding inh)
Cc1[nH]c2ccccc2c1/C=N/NS(=O)(=O)c1ccccc1	G9a inh 50µM, JMJD2A Tudor inconclusive
COc1cc(CN2CCN(Cc3ccc(SC)cc3)CC2)cc(OC)c1O	G9a inh 7.9µM, JMJD2A Tudor 0.89µM, BAZ2B inh 50µM, HP1b binding inh 25µM
O=c1nc2ccccn2c2ccc(S(=O)(=O)N3CCCCC3)cc12	G9a inh 45µM (no result: L3MBTL1 block)
CCOc1ccc(NC(=O)COc2ccc(S(=O)(=O)N3CCOCC3)cc2)cc1	none (no result: G9a inh, BAZ2B inh)
O=[S+]([O-])(c1ccc2c(c1)OCCO2)N1CCN([S+](=O)([O-])c2c(O)cc(F)cc2F)CC1	none (no result: G9a inh, L3MBTL1 block, BAZ2B inh, HP1b binding inh)
COc1ccc(OC)c(CCNC(=O)Cn2nc(C)c3c(C)n(-c4ccc(C)cc4)nc3c2=O)c1	BAZ2B inh 50µM (no result: G9a inh, L3MBTL1 block)
Cc1ccc(S(=O)(=O)N(C)/N=C2/C(=O)N(CC(=O)O)c3ccccc32)cc1	G9a inh 14µM, JMJD2A Tudor inconclusive (no result: L3MBTL1 block)
COc1ccc(Cl)cc1NC(=O)c1cc(C)nc2c1c(C)nn2-c1ccccc1	none (no result: L3MBTL1 block)
CC1=C(C(=O)OCc2ccccc2)C(c2ccccc2-c2ccccc2)NC(=O)N1CCCCCC(=O)O (centres undefined)	G9a inh 50µM, JMJD2A Tudor inconclusive, BAZ2B inh 50µM
COC(=O)N/N=C/c1cc(C)n(-c2ccc(F)cc2)c1C	G9a inh inconclusive, BAZ2B inh inconclusive (no result: L3MBTL1 block)
Cn1cc(C(=O)NCCc2ccc(Cl)cc2)c(=O)c2cc(S(=O)(=O)N3CCOCC3)ccc21	none (no result: L3MBTL1 block, BAZ2B inh)
COc1cc2[nH]c(=S)n(NC(=O)c3ccccc3)c(=O)c2cc1OC	G9a inh inconclusive, JMJD2A Tudor 89µM, BAZ2B inh inconclusive (no result: L3MBTL1 block)
COC(=O)Cc1ccc(NC(C)=O)cc1	none
Cc1ccc2cc(CN(Cc3ccco3)Cc3nnnn3Cc3ccco3)c(=O)[nH]c2c1	none (no result: G9a inh, L3MBTL1 block, BAZ2B inh)
COc1cccc(N2CCN(c3ncnc4c3[nH]c3ccc(F)cc34)CC2C)c1 (centres undefined)	G9a inh 18µM, JMJD2A Tudor inconclusive, BAZ2B inh inconclusive, HP1b binding inh inconclusive
CC(=O)c1cccc(N2C(=O)CN(S(C)(=O)=O)CC2(C)C(=O)NC2CCCC2)c1 (centres undefined)	none (no result: L3MBTL1 block)
Cc1ccc(CNC(=O)Cn2c3ncccc3c(=O)n2-c2ccccc2)cc1	JMJD2A Tudor inconclusive (no result: L3MBTL1 block)
COc1cc(/C=N/S(=O)(=O)CCc2ccccc2)ccc1O	none
CCOc1cc(N2CCOCC2)c(OCC)cc1NC(=O)c1ccc(=O)n(Cc2ccccc2)n1	none (no result: JMJD2A Tudor, HP1b binding inh)
CC1CCCC2(C1)NC(=S)c1c(sc3c1CCCC3)N2 (centres undefined)	G9a inh 8.9µM, JMJD2A Tudor 79µM, BAZ2B inh inconclusive, HP1b binding inh inconclusive (no result: L3MBTL1 block)
COc1ccc(N2C(=O)CC(N3CCN(C(=O)c4ccco4)CC3)C2=O)cc1 (centres undefined)	G9a inh 56µM
Cc1ccc(NC(=O)/C(C#N)=C/c2ccc(-c3ccc(Cl)c(C(=O)O)c3)o2)cc1C	none (no result: L3MBTL1 block)
O=[N+]([O-])c1c(Nc2cccc(O)c2)cc(Cl)c2nonc12	G9a inh 45µM, JMJD2A Tudor inconclusive, BAZ2B inh inconclusive
C=CCn1c(SCC(=O)NNC(=S)Nc2ccccc2)nnc1-c1ccccc1	none
O=[S+]([O-])(c1ccc(N2CCOCC2)nc1)N1CCN([S+](=O)([O-])c2c(F)cccc2F)CC1	none (no result: G9a inh, L3MBTL1 block, BAZ2B inh, HP1b binding inh)
